Assay results as given in the supplement of paper PMC6555819.

What follows are sequences tested on VDR homodimer (NR concentration 270 nM) (assay: PBM binding z-score (relative to random genomic background probes); higher = stronger binding; sequences stand for … in GC…GCGATTGACAGCGTAGAATGAAGG).
Summary of the method: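 Binding z-scores were set against random background probes. The data came from custom Agilent 4×180K protein-binding microarrays carrying double-stranded probes with 34-nt variable regions, incubated 1 h with ligand-free nuclear receptor dimers. Partner-specific antibodies detected binding, and scanned fluorescence was regression-normalized.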

Sequence	PBM binding z-score
AATACAGGATCATCGTAGGCCAGAGTACGCACAG	0.692
CCTGCTGGGCCAAAAAGGTCATTGATGCCGATAA	2.58
ATACCAAGGTGATCGCGAGGTCGTTGATACTAAC	2.67
AGTCATAGTTCAGGACGAGGTAACGTAAAGCACG	0.515
ATCGAAAGGTGGTGAGGTGAGTATACAGAAAGGC	0.366
CTCGAAAGGTCGGTTGAGGAGAGTATACGGATAA	0.602
CCGAGTAGCTTATGGGGCATTCAGGCAACGGTGA	-0.541
ATATGTAGGTTATCGGGTCGTTCAGTTTGCGCAT	2.55
GATACCGGGTCAAGGCCAGAGTACGCGTATTGAT	1.07
ACTAGCAGGACAAGTTTGGGTCACTCAAACAAAG	0.216
CGTCCAATGTCAGCAGGTCAGTGAAAGCGACGTG	0.584
CTCGAAAGGTCGTACTCAGGTGAGTATACCAAAC	1.47
ACTATTAGTTGAGACGAGGGAAACCGATAGGTTG	0.415
CGTCCAAGGTCATAGGAGGTCAGTGAAGACAGAT	4.13
GCATAAAGGTAATACAAGGTGAAAGTCCGATTGT	0.291
CTCGAAAGGTCTTGCTCAGGTGAGTATACCAAAC	-0.0365
CCTAGCAGGCCAGGGTCACACAAGCATTTCGCTT	1.18
ATCTCTAGGTAAAAGTTCAGCGAATCCCGAGGAT	1.07
